These results are taken from PubChem BioAssay.

The structures appear in SMILES notation. This is one part of the list. Calls of active or inactive are those of the source.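 How the source made its calls: active means mean inhibition across replicates above about 50% (limit read from the data); inactive means the rest.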

In the experiment the target is Sentrin-specific protease 8 (Homo sapiens) (UniProt Q96LD8). As to the kind of experiment: human SENP8 peptidase blockers, hit retest – biochemical, luminescence, single concentration, confirmation (AID 488912). The following applies: Recombinant SENP8, Z-RLRGG-aminoluciferin luminescence, 60 min; at 12.5 µM; hits give high values.
Sequence of Sentrin-specific protease 8 (Homo sapiens) (Q96LD8 whole entry, looked up): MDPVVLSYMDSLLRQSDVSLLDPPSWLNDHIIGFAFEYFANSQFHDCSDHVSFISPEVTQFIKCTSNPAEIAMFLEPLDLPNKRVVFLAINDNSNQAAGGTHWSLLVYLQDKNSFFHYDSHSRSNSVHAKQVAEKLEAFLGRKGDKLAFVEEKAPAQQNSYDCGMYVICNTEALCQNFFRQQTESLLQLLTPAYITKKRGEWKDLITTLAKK
For the compound `CCOc1ccc(N/C=C/C(=O)c2ccccc2)cc1`, the inhibition was 10.5% (inactive). With `CCC(=O)Nc1ccc(C(=O)Nc2cccc(OC)c2)cc1`, the inhibition was 42.4% (inactive). Take `O=C(Nc1ccccc1)Nc1ccccc1C(=O)NCc1ccco1`: the inhibition is 2.7% (inactive).

For the compound `COc1ccc(CNC(=O)COc2ccccc2C(=O)c2cnn(-c3ccccc3)c2)cc1OC`, the inhibition was 77.7% (active). Turning to `O=C(Nc1cc2ccccc2oc1=O)C1CCCCC1`, the inhibition was 8.2% (inactive). `CCSc1nnc(NC(=O)c2ccc(C)cc2)s1`: the inhibition was 33.7% (inactive). In the case of `Cc1ccc(F)c(NC(=O)CCc2ccccc2)c1`, the inhibition is 36.4% (inactive). With `Cc1nonc1C(=O)N/N=C/c1ccc(O)cc1`, the inhibition is 99.5% (active). Take `Brc1ccccc1C1Nc2cccc3cccc(c23)N1`: the inhibition is -7.3% (inactive). In the case of `Cc1ccnc(NC(=O)c2ccoc2C)c1`, the inhibition is 85.8% (active). For the compound `COc1cccc(C(=O)Nc2nc3ccc(S(C)(=O)=O)cc3s2)c1`, the inhibition is 4.4% (inactive). The figure for `COc1ccc2occ(C(=O)c3ccc(N=C(C)N(C)C)cc3)c2c1` is 44.8% (inactive); for `CC(=NCc1ccco1)c1c(C(F)(F)F)[nH]n(-c2nc3ccccc3s2)c1=O` it is 91.7% (active); for `Cc1cc(NC(=O)Nc2ccccc2[N+](=O)[O-])no1` it is 46% (inactive).

For `Cc1cccc(NC(=O)COc2ccc(Br)cc2C)n1`, the inhibition is 1% (inactive). For the compound `Cc1ccc(S(=O)(=O)Nc2nc3ccccc3nc2N2CCc3ccccc3C2)cc1`, the inhibition is -9.3% (inactive).

Take `CC1=CC(=C(C#N)c2nc3ccccc3s2)C=C(C)N1c1ccc(F)cc1F`: the inhibition was 12.4% (inactive). For `Brc1ccc2nc(N3CCCC3)sc2c1`, the inhibition is 83.5% (active). Regarding `CC(=O)Oc1ccc2c(c1)C(=O)c1ccccc1C2=O`, the inhibition was 38.1% (inactive). Consider `CCOC(=O)c1cnc2[nH]c3ccccc3n2c1=O`, for which the inhibition is 30.1% (inactive). Take `O=C(Nc1ccc(Cl)cc1)c1ccsn1`: the inhibition was 49.7% (inactive). As to `O=[N+]([O-])c1ccccc1N/N=C1\CCc2ccccc21`, the inhibition is -9.3% (inactive). In the case of `O=C(Nc1ccccc1)c1ccc(NC(=O)c2cccs2)cc1`, the inhibition is -8.2% (inactive). The result for `O=[N+]([O-])c1ccc2nc(-c3ccccn3)[nH]c2c1` reads 57.8% (active); that for `O=C(NC(=O)c1ccccc1)Nc1ccccc1O`, -10% (inactive); that for `CCOC(=O)c1cccc(NC(=O)c2ccc(F)cc2F)c1`, 54% (active).

Consider `COc1ccc(/C=C/c2noc(-c3ccccc3OC(C)=O)n2)cc1`, for which the inhibition was 55.1% (active). The figure for `O=c1c2c(nc3cc(-c4cccc(Cl)c4)[nH]n13)CCCC2` is -9.4% (inactive); for `COc1ccccc1NC(=O)c1ccc(N2CC3CC(C2)c2cccc(=O)n2C3)c(NC(=O)c2cccnc2)c1` (stereo not given) it is 8.2% (inactive). The figure for `O=C(O)/C=C/C(=O)NNc1ccc([N+](=O)[O-])cc1` is 67.5% (active). As for `O=C(O)c1ccc2c3c(cccc13)C(=O)N(OS(=O)(=O)c1ccccc1)C2=O`, the inhibition was 36.6% (inactive).

Take `O=C(c1cnn2ccccc12)N1CCc2ccccc21`: the inhibition is 36.7% (inactive).

For the compound `O=C(c1ccc(CSc2ccccc2)cc1)N1CCCCCC1`, the inhibition was 57.5% (active). The result for `COc1ccc(C(CC(=O)c2ccccc2)S(=O)(=O)c2ccccc2)cc1` (stereo not given) reads 25% (inactive). The figure for `COCn1c(COc2ccccc2)nc2ccccc21` is 39.7% (inactive).

For `c1ccc(-c2noc(-c3cccs3)n2)nc1`, the inhibition was 90% (active). The figure for `CCOC(=O)/C(C#N)=C/c1ccc(N2CCCCC2)cc1` is 25.6% (inactive); for `COCCN(CCOC)c1nc(N)c2c(N)nc3c(c2c1C#N)CC(=O)N3Cc1ccc(Cl)cc1` it is -5.5% (inactive). On to `Nc1ncc(-c2cc3ccccc3oc2=O)s1`, for which the inhibition was 92.7% (active). The result for `O=C(NCc1ccccn1)c1c(O)c2c([nH]c1=O)CCCC2` reads -0.6% (inactive).

In general, inhibition refers to the relative decrease from the control value, in per cent.
